# A selection: hits, their analogues and other compounds. The true share with any hit is near 19%.
# TDP1 cell CPT = DT40-hTDP1 cell growth loss with CPT; 420,000 tested, 12% active; chicken DT40 Tdp1-/-;hTDP1 cells + 20 nM CPT, ATP luminescence, 48 h; Potency, µM (top dose mostly 46.2 µM), inactives show top-dose activity change, negative = growth inhibition, usual class: inhibitors; AID 686979; further: potency means the concentration at half of the fitted maximal effect; on the % scale 0 is the no-effect control and ±100 the full control effect; nearly all actives have a fitted effect of over 55% in size
#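 Cell growth measured by CellTiter-Glo luminescence after a minimum 48 h, 37 C compound exposure with 20 nM CPT in Tdp1-knockout DT40 cells stably expressing hTDP1, seeded 400/well; qHTS titration format.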
# SW480 rereplic = inducers of DNA re-replication in SW480 colon cancer cells; Potency, µM (series often up to 46.1 µM), for inactives: at the top dose re-replication activation, hits mostly activators; SW480 DNA re-replication, Hoechst DNA content imaging, 48 h; AID 624297; 340,000 tested, 1.8% active; further: potency means the concentration at half of the fitted maximal effect; % of control where 0% means no effect; nearly all actives have a fitted effect of over 55% in size
#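 250 cells/well; 23 nL cpd via pin tool; 48 hr, 37 C, 5% CO2; Hoechst 40 min; imager read of total nuclear intensity, ex 405/em 500-530 nm.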
# TDP1 cell noCPT = qHTS for Inhibitors of human tyrosyl-DNA phosphodiesterase 1 (TDP1): qHTS in cells in absence of CPT; DT40 Tdp1-/- hTDP1 cells, no CPT, ATP luminescence, 48 h; Potency, µM (series often up to 46.2 µM), without a hit: at the top dose activity change, negative = growth inhibition, usual class: inhibitors; 420,000 tested, 15% active; further: potency means the concentration at half of the fitted maximal effect; on the % scale 0 is the no-effect control and ±100 the full control effect; nearly all actives have a fitted effect of over 55% in size
#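 Seeded 400 DT40-hTDP1 cells/well (vehicle DMSO, no 20 nM CPT); pinned compounds; ≥48 hr at 37 °C; CellTiter-Glo luminescence as viability measure.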
# Chronic BCR inh = chronic active BCR signaling inhibition; ABC-DLBCL IkBa-CBG/CBR reporter, luminescence ratio, 4 h; Potency, µM (top dose mostly 46.1 µM), for the others: top-dose activity change, negative = inhibition, hits mostly inhibitors; 340,000 tested, 0.05% active; AID 493014; active means well fitted inhibition curve with a large enough effect in the signal ratio, with a control signal flat, not every such curve was filed as active; inconclusive means small, poorly fitted or top-dose-only effect, or effect the other way, or a change in a side signal; the % refers to the signal ratio;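 further: potency means the concentration at half of the fitted maximal effect; plate controls were basal doxycycline-induced cells for no effect and cells given 10 µM MG132 for full effect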
#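 Compounds up to 46 uM were incubated four hours with TMD8 cells whose green CBG68 luciferase is fused to IkappaBalpha; red CBR luminescence normalised the signal, and concentration-effect curves were fitted to fusion, red and ratio data.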
# MCF10A rerep = induces DNA re-replication in MCF 10a normal breast cells; MCF 10A DNA re-replication, Hoechst nuclear intensity, 48 h; Potency, µM (titrated, usually from 46.1 µM), for inactives: at the highest dose activity, positive = re-replication, usual class: activators; 350,000 tested, 2.9% active; further: potency means the concentration at half of the fitted maximal effect; % of control where 0% means no effect; nearly all actives have a fitted effect of over 50% in size
# IL1B secr inh = blocks inflammasome-driven IL-1 beta release; THP-1 LPS/ATP IL-1B secretion, AlphaLISA, 16 h; hits give low values; activity change, % at 57.5 µM; 360,000 tested, 4.7% active; in the data active means activity change below about -50%; inconclusive means mostly about -30% to -49%; further: on the % scale 0 is the no-effect control and ±100 the full control effect
#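 THP-1 cells pretreated 1 hr with compounds (up to 57.5 uM final), then stimulated with LPS (250 ng/mL final) plus ATP (1.25 mM final); secreted IL-1B measured by AlphaLISA after 16 hr, decreased signal indicating inhibition.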
# * hit, by the source's call; i = inactive; ? = inconclusive; / = not tested or not shown; [ ] = dose if it differs, or a comment. Unless noted, the call rests on the fitted dose curve; in most records, active means well fitted curve in the direction sought with a large enough effect; inconclusive means small, poorly fitted or top-dose-only effect, or another doubt; inactive means no such curve, though single readings can be large; an effect the other way counts as inactive or inconclusive.
SMILES,TDP1 cell CPT,SW480 rereplic,TDP1 cell noCPT,Chronic BCR inh,MCF10A rerep,IL1B secr inh
COc1ccc(-c2nc(-c3ccccc3)nc(Cl)c2C#N)cc1,?,?,10.3µM*,-3.2%,?,-13.0
Cc1ccc(F)c(S(=O)(=O)NC(=O)C2(C)CCN2C(=O)Cc2ccc(-c3ccccc3)cc2)c1 (stereo not given),-13.4%,/,?,/,/,8.3
N#CC(C#N)=c1ccc2c(c1)NC1(CCCCC1)N=2,11.6µM*,13µM*,10.3µM*,4.9%,?,-104.0*
CC(Sc1nc(NCc2ccccc2)nc(N(C)C)n1)C(=O)Nc1ccccc1 (stereo not given),23.1µM*,-5.1%,20.6µM*,17.6%,?,0.0
CCc1ccc(N2C(=O)C3C4CCC(C4=C(C)C)C3C2=O)cc1 (stereo not given),-9.3%,1.1%,-22.7%,6.2%,3.0%,14.6
O=C(Nc1cccc(F)c1)C1CCN(c2nc3ccccc3[nH]2)CC1,23.1µM*,/,?,/,/,/
CCc1ccccc1NC(=O)c1ccc(=O)n(Cc2ccc(F)cc2)c1,-12.9%,/,-12.1%,/,/,/
C[C@]12C(=O)N(c3ccc(Br)cc3)C(=O)N1[C@H]1c3ccccc3OC[C@@H]1[C@H]2c1ccccc1,-18.0%,-0.6%,?,2.9%,-12.3%,-1.3
CN[C@H]1C[C@H]2c3[nH]c4ccc(-c5cccc(C)c5)cc4c3CCN2C[C@H]1[C@H](C)O,7.31µM*,/,11.6µM*,/,/,?
C[C@]12c3[nH]c4ccccc4c3CCN1C(=O)C(CC(=O)NCC13CC4CC(CC(C4)C1)C3)C[C@@H]2C(=O)N1CCOCC1 (stereo not given in full),16.4µM*,4.6%,23.1µM*,?,-51.3%,-29.0
CN(C)c1nc(NCc2ccccc2)nc(SCC(=O)Nc2ccccc2)n1,?,-1.2%,?,10.9%,?,-77.1*
CCCSc1ccc([C@@H]2[C@@H]3C(=O)N(CC)C(=O)[C@@H]3[C@]3(C(=O)OC)CCCCN23)cc1OC,16.4µM*,3.7%,23.1µM*,-10.1%,-13.1%,0.4
Cc1cccc(NC(=O)c2nc(-c3ccccc3)n(-c3ccccc3)n2)c1C,-24.6%,-1.2%,?,28.4%,17.3%,?
CCOC(=O)c1[nH]c2ccc(Cl)cc2c1NC(=O)/C=C/c1ccc2c(c1)OCO2,?,?,?,-1.0%,?,44.0
CCOC(=O)c1sc(NC(=O)c2nc(SCC)ncc2Cl)c(C(=O)OCC)c1C,-1.5%,/,-16.4%,/,/,/
Cc1cccc(-n2ncc3c(N(CCO)CCO)ncnc32)c1,-4.8%,-2.5%,-12.4%,-10.1%,-1.6%,-14.4
NC1=NCC2c3ccccc3Cc3ccccc3N12 (stereo not given),?,1.5%,23.7µM*,/,-3.5%,/
O=C(Cc1ccccc1)Nc1ccc(C(=O)NCC2COc3ccccc3O2)cc1 (stereo not given),9.5%,-0.3%,?,8.6%,-14.8%,-26.9
CC[n+]1c(/C=C/C=C/N(C(C)=O)c2ccccc2)sc2cc(OC)ccc21,3.26µM*,?,2.59µM*,?,-101.6%,-117.4*
COc1ccc(/C=N/NC(=O)Nc2cccc3nsnc23)c(OC)c1,11.6µM*,?,10.3µM*,0.3%,?,67.5
COc1ccc(N2CCN(C(=O)C(C)n3c(=O)cc(C(F)(F)F)c4c(C)nn(C)c43)CC2)cc1 (stereo not given),11.6µM*,/,11.6µM*,/,/,/
CC[C@@H]1C/C=C\Cc2ccccc2[C@@H](C(=O)C[C@H](O)CC(C)=O)OC1=O,14.8%,6.5%,-4.2%,0.0%,?,5.4
O=P(O)(O)OC(CO)CO,2.8%,/,-0.7%,/,/,/
CCCCCCN1CCN(C2CN(Cc3ccc(F)cc3)S(=O)(=O)C2)CC1 (stereo not given),?,/,?,/,/,-6.0
COc1ccc(Cc2nc3ccc(C(=O)N(C)CCn4ccnc4)cc3o2)cc1OC,-9.1%,-8.0%,-14.2%,-3.2%,8.6%,0.2
SMILES,TDP1 cell CPT,SW480 rereplic,TDP1 cell noCPT,Chronic BCR inh,MCF10A rerep,IL1B secr inh
COC(=O)c1cc(NC(=O)Cc2coc3cc(OC)ccc23)cc(C(=O)OC)c1,23.1µM*,-0.6%,?,?,0.3%,-15.7
O=C(Nc1ccc(OC(F)(F)F)cc1)C1CCN(S(=O)(=O)c2ccc3[nH]c(=O)ccc3c2)CC1,-7.6%,/,?,/,/,/
CCc1nnc(NC(=O)CSc2nc3[nH]c(=O)cc(O)c3s2)s1,6.51µM*,-1.8%,6.51µM*,-2.5%,10.9%,0.0
CC[n+]1c(/C=C(\C)SC)sc2ccccc21,9.2µM*,0.4%,8.2µM*,?,-6.3%,25.8
C=CCOc1ccc(C(=O)c2ccccc2)c(OCC(=O)NC2(C#N)CCCC2)c1,?,3.2%,?,?,-0.6%,-60.3*
C[C@H](CO)N1C[C@H](C)[C@@H](CN(C)Cc2ccc(Cl)c(Cl)c2)Oc2c(NC(=O)C3CC3)cccc2C1=O,16.4µM*,-1.8%,23.1µM*,?,28.9%,-83.8*
COc1cccc(CNC(=O)CCl)c1,9.3%,-1.5%,-0.2%,?,-2.0%,-0.3
CCCCNC(=O)C1(C)CCN1C(=O)c1cc(C)n(C(C)(C)C)n1 (stereo not given),?,/,?,/,/,11.4
O=C(Nc1cccc(Cl)c1)OCc1cnc(Cl)s1,?,-8.6%,-18.3%,?,2.3%,-7.3
CC1=CC2(C)NC(=O)C(C)C12 (stereo not given),4.2%,/,8.0%,/,/,16.0
CC(C)CC(N)c1csc(Nc2ccc(C(=O)NCCO)cc2)n1 (stereo not given),?,/,?,/,/,22.8
CCNC(=O)C1CCCN(C(=O)c2ccc(OC)c(OC)c2)CC1 (stereo not given),20.4%,/,7.7%,/,/,6.1
CCOC(=O)Cn1c(=N)n(CCOc2ccc(Br)cc2)c2ccccc21,23.1µM*,-3.9%,16.4µM*,-13.0%,-20.7%,/
Cc1sc2ncnc(N(C)Cc3cccs3)c2c1C,?,7.2%,?,?,1.9%,-10.9
Cn1c(CO)cnc1SCc1ccc(F)cc1,0.3%,-1.9%,-18.9%,2.3%,4.4%,-17.5
CC1(C)CC(=O)C=C(c2n[nH]nc2C2CCCCC2)C1,-1.4%,/,-10.8%,/,/,-4.4
O=C(Nc1ccc(Nc2ccccc2)cc1)c1c(Cl)cccc1Cl,?,1.0%,20.6µM*,/,23.1µM*,-87.5*
O=C(O)Cc1sc(N/N=C\c2ccncc2)nc1-c1ccccc1,-1.8%,2.0%,19.4%,?,?,?
COc1ccc(NS(=O)(=O)c2cccc(C(=O)Nc3ccccc3C(=O)O)c2)cc1,-8.4%,-4.9%,-2.6%,0.1%,9.8%,48.2
CCCc1nc2c(sc3nc4c(cc32)COC(C)(C)C4)c(=O)n1Cc1ccco1,?,-1.4%,?,-3.4%,0.7%,17.1
